An excerpt weighted towards active compounds, which were near 3.3% of everything screened.
Arbovirus anti: antivirals against arbovirus infection, primary screen, cell-based, full library, 10K replicate subset; arbovirus infection cell-based antiviral screen; inhibition, % at 10 µM; 200,000 compounds, 0.37% hits; AID 1251, 2008; in the data active = inhibition above about 30%
ROMK primary: ROMK potassium channel modulators, primary screen, cell-based, thallium flux, MLSMR library | AID 1918, 2009 | B-score at 10 µM | ATP-sensitive inward rectifier potassium channel 1 (Homo sapiens), P48048 | 130,000 compounds, 2% hits | Tet-inducible ROMK, thallium flux fluorescence; actives lie on both sides;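 active = signal ratio slope over the read window, or its plate-corrected B-score, at least 3 SD from the plate mean, either direction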;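 note: B-score of the F/F0 ratio slope over 7 to 12 s after thallium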
Target sequence (P48048 whole entry, looked up): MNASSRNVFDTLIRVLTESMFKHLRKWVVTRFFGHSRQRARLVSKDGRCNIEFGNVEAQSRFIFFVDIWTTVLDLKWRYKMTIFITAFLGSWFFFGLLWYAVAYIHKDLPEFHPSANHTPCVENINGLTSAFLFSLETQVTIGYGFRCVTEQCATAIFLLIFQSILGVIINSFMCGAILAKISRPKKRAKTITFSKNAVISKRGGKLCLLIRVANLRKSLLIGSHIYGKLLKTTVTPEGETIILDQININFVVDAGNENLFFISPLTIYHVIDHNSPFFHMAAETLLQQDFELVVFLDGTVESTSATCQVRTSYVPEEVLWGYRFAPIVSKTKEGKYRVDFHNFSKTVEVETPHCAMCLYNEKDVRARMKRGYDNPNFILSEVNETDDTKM
PERK inh: block of dimerizer-induced PERK translation repression, primary screen, PERK inhibitor project, CHO PERK-DD cells, SEAP luminescence, HTS; inhibition, % at 5.6 µM; CHO PERK-DD fusion, SEAP luminescence translation reporter; Eukaryotic translation initiation factor 2-alpha kinase 3 (Homo sapiens), Q9NZJ5; 220,000 compounds, 0.17% hits;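 active = inhibition above the mean inhibition of all tested compounds plus 3 SD, set separately per screening campaign, cut at about 2.9% in these data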;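 note: PERK kinase domain activated by AP20187 dimerizer at 100 nM; 0% = DMSO with dimerizer and 100% = rapamycin at 8.4 µM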
WT yeast gro inh: growth inhibition of WT strain, primary screen, mitochondrial fusion inhibitor project, WT and mutant strains, chemical genetic | 190,000 compounds, 2.1% hits | inhibition, % at 10 µM | mitochondrial fusion phenotypic screen; in the data active = inhibition above about 58%; tested in S. cerevisiae
ROMK retest: ROMK channel modulator hit retest, confirmation, cell-based, thallium flux, duplicate, resupplied hits; 3,000 compounds, 54% hits; fluorescence ratio; stronger effect = lower value; AID 1917, 2009; shares compounds with ROMK primary; normalized thallium flux (F/F0 slope) at 10 µM;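 active = Flux at 10 µM at least 3 SD below or above vehicle control mean in one or both replicates; inconclusive = no clear call, values can overlap the other calls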
Active calls of the source: *; ? = inconclusive; . = no result given.

SMILES | Arbovirus anti | ROMK primary | PERK inh | WT yeast gro inh | ROMK retest
O=C1NC(=O)C(=Cc2ccc(Sc3ccccc3)o2)C(=O)N1 | . | . | 0 | . | .
Nc1c([N+](=O)[O-])cc(F)c(N2CCNCC2)c1Br | -4 | -3.6* | 1 | 5 | 0.055*
CCCCCCN=C(C)c1c(O)n(Cc2ccccc2)c(=O)[nH]c1=O | 6 | . | -2 | -1 | .
CCOC(=O)C1=C(N)Oc2ccccc2C12C(=O)N(CC(=O)OC)C(CC(=O)OC)=C2C(=O)OC (stereo not drawn) | 3 | . | 0 | 0 | .
Fc1ccc(C2=CCN(C(c3cccs3)c3nnnn3CCc3ccccc3)CC2)cc1 (stereo not drawn) | -2 | . | 0 | 35 | .
C=CCN1C(=O)/C(=C\c2ccc(N3CCOCC3)o2)C(=O)NC1=S | -2 | -4.7* | 0 | -5 | 0.052*
CN1CCN(c2cc(N3CCCCCC3)c(F)cc2[N+](=O)[O-])CC1 | -28 | -3.6* | -1 | 17 | 0.053*
CCNC(=O)[C@H]1O[C@@H](n2cnc3c(N)ncnc32)[C@H](O)[C@@H]1O | 0 | . | 1 | -2 | .
COC(=O)C1C=C2c3cccc4[nH]cc(c34)CC2N(C)C1 (stereo not drawn) | . | . | 1 | . | 0.054*
CC(=O)C1(c2ccccc2)CCNCC1 | 0 | 0.63 | 1 | -3 | .
CN1C(=O)C(=Cc2ccc(N3CCOCC3)o2)C(=O)N(C)C1=S | 5 | . | 0 | 16 | .
COc1ccc(NP(=O)(Oc2cccc(C)c2)Oc2cccc(C)c2)cc1OC | . | -1.4 | -1 | . | .
O=C1NC(=O)C(=Cc2ccc3c(c2)OCO3)C(=O)N1 | 12 | -0.53 | 0 | -12 | .
CC1CCC(C(C)C)C(OC(=O)Cn2c(COc3ccccc3)[n+](C)c3ccccc32)C1 (stereo not drawn) | . | -8.8* | -1 | . | 0.037*
CCC(CO)NC(=O)C1C=C2c3cccc4[nH]cc(c34)CC2N(C)C1 (stereo not drawn) | . | . | 1 | . | .
CCC(C)(C)n1nnnc1C(c1cccs1)N1CC=C(c2ccc(F)cc2)CC1 (stereo not drawn) | 8 | -0.13 | 0 | 72* | .
CC12CC[C@H]3[C@@H](CCC4(O)C[C@H](O)CCC34/C=N/NC(=O)Cc3ccccc3)C1(O)CCC2C1=CC(=O)OC1 (stereo partly drawn) | . | . | 1 | . | 0.085
Cc1c(N=Nc2c(O)[nH]c(=O)[nH]c2=O)c(=O)n(-c2ccccc2)n1C | 9 | 0.77 | 0 | 0 | .
CCCCCP(=O)(O)c1ccccc1 | 2 | 0.51 | 1 | 10 | .
Fc1ccccc1CCNCc1cccc2ccccc12 | 4 | -3.6* | 0 | 12 | 0.057*
O=C(C[N+]12CCN(CC1)CC2)NCCc1ccc(Cl)cc1Cl | 24 | 0.027 | 1 | 16 | .
CC12CN3CCN(CC(C3)C1O)C2 (stereo not drawn) | 10 | . | 0 | 0 | 0.077
Cn1c(O)c(C(=NCCc2c[nH]c3ccccc23)c2ccccc2)c(=O)n(C)c1=O | 3 | -0.54 | 1 | 6 | .
CCCC(C)C(=O)NC1CCSC1=O (stereo not drawn) | 4 | -0.4 | 0 | 8 | .
O=C(CNC1CCCC1)Nc1ccc(N2CCCCCC2)cc1 | -12 | 0.24 | 0 | -3 | .
SMILES | Arbovirus anti | ROMK primary | PERK inh | WT yeast gro inh | ROMK retest
CCN1C(=O)C(=Cc2ccc(N3CCOCC3)o2)C(=O)N(CC)C1=S | . | . | 2 | . | 0.054*
CN1CCN(c2ccc(/C=C3\C(=O)NC(=S)N(c4cccc(Br)c4)C3=O)o2)CC1 | 37* | . | 1 | 4 | .
C=CCn1c(O)c(/C=N/N2CCCCC2c2cccnc2)c(=O)[nH]c1=S (stereo not drawn) | 0 | . | -1 | 3 | .
Cc1ccc(/C=C2/C(=O)NC(=O)N(CC3CCCO3)C2=O)s1 (stereo not drawn) | 9 | . | -1 | -11 | .
Cc1oc2ccc(OC(=O)N(C)C)cc2c1C(=O)OC(C)C | 32* | . | 0 | 75* | .
CCOc1cc(CNCCc2c[nH]c3ccccc23)cc(Cl)c1OC | -36 | -3.2* | 0 | 10 | 0.061*
O=C(COc1ccc(Cl)cc1)N1CCN(Cc2ccc([N+](=O)[O-])cc2)CC1 | 10 | -6.5* | 0 | 31 | 0.049*
Cc1cccc(OP(N)(=O)Oc2cccc(C)c2)c1 | . | -0.044 | 1 | . | .
CNC(=O)Nc1ccc(C(=O)N/N=C\C23CC[C@@H](O)CC2(O)CC[C@@H]2[C@@H]3CCC3(C)C(C4=CC(=O)OC4)CCC23O)cc1 (stereo partly drawn) | . | . | 1 | . | ?
COc1cc(C)c(CN2CCN(c3ccccc3)CC2)cc1C | -1 | . | 0 | -12 | .
O=c1[nH]c(=O)n(Cc2ccc(F)cc2)c(O)c1C=NCC1CCCO1 (stereo not drawn) | 5 | . | 0 | 4 | .
CCCC/C(C)=C/[C@@H](NP(=O)(c1ccccc1)c1ccccc1)c1ccccc1 | -48 | -0.51 | -1 | 91* | .
CN1c2ccccc2Oc2ccccc21 | -4 | . | 1 | 6 | .
Cc1cccc(OP(=O)(NCc2ccccc2)Oc2cccc(C)c2)c1 | -48 | 0.066 | -1 | 69* | .
O=C(Oc1c(Cl)cc(Cl)c2ccccc12)N1CCCCC1 | 10 | . | -1 | 73* | .
CCOc1ccc(N2C(=O)NC(=O)/C(=C\c3ccc(N4CCCCC4)o3)C2=O)cc1 | 8 | . | 0 | -3 | 0.044*
Cc1ccc[n+](CC(O)Cn2c3ccccc3c3ccccc32)c1 (stereo not drawn) | 0 | 0.56 | 1 | 7 | .
O=c1c2ccccc2nc(-c2ccccc2)n1-c1cccnc1 | -2 | . | 0 | -1 | .
NC1=Nc2ccccc2Oc2ccccc21 | 5 | . | 0 | -15 | 0.048*
Cc1cccc(OP(=O)(Nc2ccc(F)cc2)Oc2cccc(C)c2)c1 | -11 | 0.054 | 0 | 61* | .
COc1ccc(CCN(C)Cc2ccc(F)cc2F)cc1OC | 71* | 1.3 | 0 | 1 | .
Cn1c(O)c(C=NCCCN2CCCC2=O)c(=O)n(C)c1=O | 4 | . | 0 | -7 | .
NC(=O)c1cn(C2OC(CO)C(O)C2O)c2ncnc(N)c12 (stereo not drawn) | -17 | 4* | 5.3* | 14 | 0.092
CCOC(=O)c1c(-c2ccc(OC)cc2)oc2ccc(OC(=O)N(C)C)cc12 | -8 | -0.85 | 0 | 9 | .
O=C1NC(=O)N(c2ccc3c(c2)OCO3)C(=O)/C1=C/c1ccc(N2CCCC2)o1 | -3 | . | -1 | -6 | .
O=C1NC(=O)C(=Cc2cn(CCOc3ccc4c(c3)OCO4)c3ccccc23)C(=O)N1 | -7 | -5.6* | 0 | -4 | ?
c1ccc2cc(C3N4CCCN34)ccc2c1 (stereo not drawn) | 10 | 0.72 | 1 | -13 | .
CN1C(=O)C(=Cc2ccc(Sc3ccccc3)o2)C(=O)N(C)C1=O | -1 | -5.6* | 0 | 2 | 0.056*
CN(C)C(Cc1ccccc1)C(=O)c1ccccc1 (stereo not drawn) | 10 | . | -1 | -9 | 0.081
